Screens from PubChem.
FLuc modulator – qHTS profiling assay for firefly luciferase inhibitor/activator using purifed enzyme and Km concentrations of substrates (counterscreen for miR-21 project); Luciferin 4-monooxygenase (Photinus pyralis), P08659; purified FLuc, Km substrates, luminescence inhibition; Potency, µM (top dose mostly 57.5 µM), inactives show at the highest dose activity change, negative = inhibition, hits mostly inhibitors; 6.9% of 360,000 active; AID 588342, 2011;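 also: plate controls were vehicle for no effect and reference inhibitor for full effect; nearly all actives have a fitted effect of over 55% in size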
Target sequence (P08659 whole entry, looked up): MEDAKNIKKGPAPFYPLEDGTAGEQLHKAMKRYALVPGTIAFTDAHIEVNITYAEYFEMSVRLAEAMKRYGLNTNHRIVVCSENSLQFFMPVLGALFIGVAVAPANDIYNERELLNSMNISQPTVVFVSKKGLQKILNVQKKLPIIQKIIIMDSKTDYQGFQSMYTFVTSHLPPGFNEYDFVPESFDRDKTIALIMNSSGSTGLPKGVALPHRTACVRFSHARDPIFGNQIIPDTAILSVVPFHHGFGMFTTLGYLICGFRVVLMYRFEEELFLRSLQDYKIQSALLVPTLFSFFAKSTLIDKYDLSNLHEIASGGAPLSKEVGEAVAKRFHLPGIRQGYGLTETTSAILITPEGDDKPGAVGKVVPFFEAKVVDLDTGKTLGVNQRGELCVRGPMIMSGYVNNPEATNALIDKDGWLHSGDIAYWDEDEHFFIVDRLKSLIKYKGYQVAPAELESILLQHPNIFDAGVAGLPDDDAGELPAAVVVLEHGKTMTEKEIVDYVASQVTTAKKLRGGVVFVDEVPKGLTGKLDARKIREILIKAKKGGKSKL
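Purified P. pyralis luciferase (10nM final) with 10uM D-luciferin and 10uM ATP (Km levels) in 50mM Tris acetate pH 7.5, 10mM Mg acetate, 0.01% Tween-20, 0.05% BSA; qHTS 6-point titration, ~60 µM downward; luminescence read.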
NPC1 prom act – qHTS Assay for NPC1 Promoter Activators; 2.4% of 320,000 active; Huh7 NPC1 promoter luciferase reporter, 24 h; Potency, µM (top dose mostly 9.22 µM), for the others: top-dose activation, hits mostly activators; also: % of control where 0% means no effect; nearly all actives have a fitted effect of over 60% in size
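Stable NPC1-promoter luciferase Huh7 line; cpd (DMSO) 24 h, 37 °C, 5% CO2; Amplite luciferase reagent 10 min RT; luminescence readout. qHTS format.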
ELG1 genotox – qHTS screen for small molecules that induce genotoxicity in human embryonic kidney (HEK293T) cells expressing luciferase-tagged ELG1. Potency, µM (top dose mostly 46 µM), without a hit: at the top dose activity change, positive = activation, most hits filed as activators. HEK293T ELG1-luciferase reporter, luminescence, 16 h. AID 504466, 2011. 1.3% of 330,000 active; also: % of control where 0% means no effect; nearly all actives have a fitted effect of over 60% in size
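Screening used a luciferase reporter fused to human ELG1 in HEK293T cells. Luminescence was read on a CCD plate imager after 16 hr exposure and 30 min ONE-Glo incubation.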
Rab9 promoter act – qHTS Assay for Rab9 Promoter Activators; Potency, µM (highest dose often 9.22 µM), inactives show at the highest dose activation, negative = inhibition, usual class: activators; Huh7 Rab9 promoter-luciferase reporter, luminescence, 24 h; 2.8% of 320,000 active; also: % of control where 0% means no effect; nearly all actives have a fitted effect of over 60% in size
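Rab9 promoter-driven luciferase in stably transfected Huh7 cells; 1500 cells/well rested 2 h, exposed to compound in DMSO for 24 h at 37 °C, 5% CO2. Luminescence read 10 min after adding luciferase reagent at ambient temperature.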
SMN2 splice up – qHTS Assay for Enhancers of SMN2 Splice Variant Expression; AID 1458, 2008; Potency, µM (highest dose often 46.1 µM), for inactives: top-dose activity change, positive = activation, most hits filed as activators; 2.8% of 210,000 active; HEK293 SMN2-luciferase splicing reporter, luminescence, 30-36 h; also: % of control where 0% means no effect; nearly all actives have a fitted effect of over 55% in size
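HEK293 cells carry an SMN2 […]–luciferase reporter in which exon 7 inclusion puts luciferase in frame. Cells were plated 10-12 h before compound addition, then incubated 30-36 h at 37C. ONE-Glo luminescence was read; sodium butyrate at 4.5 mM final served as control.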
ELG1 repair inh – qHTS screen for small molecules that inhibit ELG1-dependent DNA repair in human embryonic kidney (HEK293T) cells expressing luciferase-tagged ELG1 | HEK293T ELG1-luciferase reporter, luminescence, 16 h; DNA damage induced by 5-fluorouridine | Potency, µM (titrated, usually from 46.1 µM), for inactives: at the top dose activity change, negative = inhibition, most hits filed as inhibitors | 2.3% of 330,000 active; also: % is scaled to controls: 0 for no effect and ±100 for the full control effect; nearly all actives have a fitted effect of over 55% in size
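DMSO vehicle served as the neutral condition. Each well held 2,000 cells given 5-fluorouridine plus compound; after 16 hr at 37 °C/5% CO2, ONE-Glo was added and luciferase measured 30 min later.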
The depositor's hits bear a star; ? = inconclusive; . = no result given. Only some compounds are listed: those with a hit (about 9.2% of all), similar ones and a draw of the others. Calls follow the shape of the dose curve; as a rule, active = well fitted curve in the direction sought with a large enough effect; inconclusive = small, poorly fitted or top-dose-only effect, or another doubt; inactive = no such curve, though single readings can be large; an effect the other way counts as inactive or inconclusive. Potency is read from the fitted curve at half-maximal effect.

SMILES | FLuc modulator | NPC1 prom act | ELG1 genotox | Rab9 promoter act | SMN2 splice up | ELG1 repair inh
CC1=C(c2ccc(C(C)C)cc2)S(=O)(=O)N=C1N1CCC(C(=O)NCCc2ccco2)CC1 | -7% | . | . | . | . | .
Cc1ccccc1-c1nnc(-c2ccc(Cl)cc2)o1 | 6.7µM* | ? | 16µM* | 4µM* | . | ?
Nc1ccccc1C(=O)N=Nc1[nH]c(N)c2ccccc12 | 3.8µM* | 3.5µM* | ? | 2.8µM* | 18µM* | ?
O=C1OC(c2ccccc2)=C/C1=C/N1CCOCC1 | ? | 25% | ? | ? | ? | ?
Cc1c(NC(=O)c2ccccc2NC(=O)c2ccccc2)cccc1C(=O)O | 17µM* | 0% | 2% | 4% | . | 5%
COc1ccc(NC(=O)c2cc(-c3ccco3)nc3ccccc23)cc1S(=O)(=O)N1CCOCC1 | ? | 0% | -4% | 1% | . | 10µM*
O=C(N/N=C/C1CC=CCC1)c1ccc(O)cc1O (stereo not given) | 19µM* | -1% | 0% | 3% | 4% | 23%
COc1ccc(F)cc1S(=O)(=O)Nc1cccc(-c2ccc(N3CCC(C)CC3)nn2)c1 | 5.4µM* | . | . | . | . | .
COc1ccc(-n2nnnc2CNC(=O)C2CC(=O)N(c3ccc(Cl)cc3)C2)cc1 (stereo not given) | 0% | -2% | 6% | 1% | . | 17%
CCOc1ccc(-c2cc(C(=O)N3CCN(c4ccc(C)cc4)C(C)C3)c3ccccc3n2)cc1 (stereo not given) | 4.8µM* | . | . | . | . | .
COc1ccc(Cl)cc1C(=O)NNC(=O)CNC(=O)c1ccc(C)s1 | . | . | -1% | . | . | 14%
Cc1cccc(NC(=O)C(=O)NCCCc2ccccc2)c1 | ? | ? | 23% | ? | 10µM* | ?
Cc1ccc(C(=O)CSc2nc(C)cc(SCc3nnc(-c4ccccc4)o3)n2)cc1 | 0% | -2% | 9% | -2% | -11% | -3%
CCOC(=O)N1CCN(C(=O)c2ccc3nc(-c4ccccc4)c(-c4ccccc4)nc3c2)CC1 | 3% | -3% | -10% | -1% | . | 23µM*
O=C(CCN1CCOCC1)c1ccc2c(c1)OCCO2 | -4% | 1% | 5% | 5% | 25% | 1%
COc1cc(/C=C/c2ccc(O)cc2)cc(OC)c1 | 13µM* | ? | . | 3.2µM* | . | .
CC1=C(C(=O)Nc2ccccc2)C(c2cccn2C)n2ncnc2N1 (stereo not given) | -2% | . | . | . | . | .
CC(=O)Nc1ccc(NS(=O)(=O)c2c(C)nc3sccn3c2=O)cc1 | 0% | . | . | . | . | .
Brc1ccsc1-c1csc(-c2ccncc2)n1 | ? | 25% | ? | 28% | . | ?
Fc1cccc(CSc2ccc(-c3ccco3)nn2)c1 | 12µM* | ? | ? | ? | ? | ?
CCOC(=O)c1cnc2c(C(=O)OCC)cnn2c1N | ? | ? | 9% | 4µM* | . | ?
CCCOc1ccc(/C=C/C(=O)Nc2ccc([N+](=O)[O-])cc2)cc1 | -9% | -31% | -6% | -37% | . | ?
CCOc1cccc(C(=O)Nc2ccc3[nH]ncc3c2)c1 | 5.4µM* | 2.8µM* | ? | 2µM* | . | ?
